Reference: PubChem BioAssay AID1159580 (chemical genetic matrix, 2015)
The campaign covered roughly 5,500 compounds. About 2,000 (36%) were called active. Another 18% or so got no clear call; they are omitted. Rule as the data show it: active = normalized growth mostly below about 0.91 (no sharp cut-off); inconclusive = no clear call, values can overlap the other calls; inactive = mostly above about 0.92. The list shows a part of the results.

Assay: chemical genetic growth profiling, strain panel (AID 1159580);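 also: tested at 20 µM; growth read once vehicle control cultures reached saturation at 30 °C; 1 = growth at the plate median or of vehicle wells; lower values mean less growth of the strain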
Conditions: S. cerevisiae deletion strains, growth OD

Measured: normalized growth

C=CCN1CC[C@]23c4c5ccc(O)c4O[C@H]2/C(=N\NC(=O)c2ccccc2)CC[C@@]3(O)[C@H]1C5
inactive: locus YAL013W, strain DEP1, active compounds read low 0.989 | locus YAL040C, strain CLN3, active compounds read low 1.06 | locus YCL061C, strain MRC1 (second series), active compounds read low 0.987 | locus YDR363W, strain ESC2, active compounds read low 0.998 | locus YER002W, strain NOP16, active compounds read low 1.03 | locus YGR078C, strain PAC10, active compounds read low 0.985 | locus YNL153C, strain GIM3, active compounds read low 0.983 | locus YNL175C, strain NOP13, active compounds read low 0.993 | locus YNL197C, strain WHI3, active compounds read low 0.996 | locus YNL224C, strain SQS1, active compounds read low 1 | locus YOR083W, strain WHI5 (second series), active compounds read low 0.991 | locus YPL241C, strain CIN2, active compounds read low 0.996
